According to PubChem BioAssay AID1159580 (chemical genetic matrix, 2015):
About 2,000 (36%) of roughly 5,500 compounds were called active. About 18% were inconclusive and are not listed. Cut-off read from the data, not from the text of the source: active = normalized growth mostly below about 0.91 (no sharp cut-off); inconclusive = no clear call, values can overlap the other calls; inactive = mostly above about 0.92. The list shows a part of the results.

Experiment: chemical genetic growth profiling, strain panel (AID 1159580);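 note: tested at 20 µM; growth read once vehicle control cultures reached saturation at 30 °C; 1 = growth at the plate median or of vehicle wells; lower values mean less growth of the strain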
Conditions: S. cerevisiae deletion strains, growth OD

Measured: normalized growth

CCC(C)C(=O)O[C@H]1C[C@H](O)C=C2C=C[C@H](C)[C@H](CC[C@@H](O)C[C@@H](O)CC(=O)O)C21 (stereo not given in full)
inactive: locus YAL021C, strain ccr4, hits give low values 1.02 | locus YAL026C, strain drs2, hits give low values 1.03 | locus YAL030W, strain snc1, hits give low values 1 | locus YBL061C, strain skt5, hits give low values 1.01 | locus YBR009C, strain hhf1, hits give low values 0.966 | locus YBR023C, strain chs3, hits give low values 1.02 | locus YBR171W, strain sec66, hits give low values 1 | locus YBR231C, strain swc5, hits give low values 0.976 | locus YBR279W, strain paf1, hits give low values 1.02 | locus YCL011C, strain gbp2, hits give low values 1.02 | locus YCL016C, strain dcc1, hits give low values 1.03 | locus YCL061C, strain MRC1, hits give low values 1.01 | locus YCL069W, strain vba3, hits give low values 1.01 | locus YCR088W, strain abp1, hits give low values 1 | locus YDL005C, strain med2, hits give low values 1.03 | locus YDL040C, strain nat1, hits give low values 0.993 | locus YDR001C, strain nth1, hits give low values 1.01 | locus YDR069C, strain doa4, hits give low values 1.01 | locus YDR159W, strain sac3, hits give low values 0.937 | locus YDR195W, strain ref2 0.952 | locus YDR297W, strain sur2, hits give low values 1.01 | locus YDR334W, strain swr1, hits give low values 0.994 | locus YDR335W, strain msn5, hits give low values 1.02 | locus YDR392W, strain spt3, hits give low values 0.987 | locus YEL003W, strain gim4, hits give low values 1.02 | locus YEL037C, strain rad23, hits give low values 1.02 | locus YEL061C, strain CIN8 (second series), hits give low values 0.986 | locus YER015W, strain faa2, hits give low values 1 | locus YER016W, strain bim1, hits give low values 1.06 | locus YER111C, strain swi4, hits give low values 1.02 | locus YER155C, strain BEM2 (second series), hits give low values 1.02 | locus YFR010W, strain ubp6, hits give low values 0.995 | locus YGL167C, strain pmr1, hits give low values 1 | locus YGL173C, strain kem1, hits give low values 1.02 | locus YGL227W, strain vid30, hits give low values 1 | locus YGL240W, strain doc1, hits give low values 1.04 | locus YGL253W, strain hxk2, hits give low values 1.02 | locus YHR013C, strain ard1, hits give low values 1.02 | locus YHR027C, strain rpn1, hits give low values 1.01 | locus YHR030C, strain SLT2, hits give low values 0.977 | locus YHR079C, strain IRE1, hits give low values 0.975 | locus YHR142W, strain chs7, hits give low values 1.02 | locus YJL092W, strain hpr5, hits give low values 1.01 | locus YJL095W, strain BCK1 (second series), hits give low values 1.02 | locus YJL095W, strain BCK1, hits give low values 0.965 | locus YJL115W, strain asf1, hits give low values 1.01 | locus YJL129C, strain trk1, hits give low values 1.02 | locus YJL154C, strain vps35, hits give low values 1.01 | locus YJL164C, strain tpk1, hits give low values 1.01 | locus YJL166W, strain qcr8, hits give low values 0.992 | locus YJL187C, strain SWE1, hits give low values 1.01 | locus YJR066W, strain TOR1, hits give low values 0.907 | locus YKL160W, strain elf1, hits give low values 1.05 | locus YKR026C, strain gcn3, hits give low values 0.99 | locus YKR091W, strain srl3, hits give low values 1 | locus YLL001W, strain dnm1, hits give low values 0.961 | locus YLL026W, hits give low values 1 | locus YLL041C, strain sdh2, hits give low values 0.991 | locus YLR027C, strain aat2, hits give low values 1 | locus YLR113W, strain HOG1, hits give low values 1 | locus YLR221C, strain rsa3, hits give low values 0.998 | locus YLR258W, strain gsy2, hits give low values 1.03 | locus YLR262C, strain YPT6 (second series), hits give low values 1.12 | locus YLR320W, strain mms22, hits give low values 0.963 | locus YLR342W, strain FKS1, hits give low values 1.02 | locus YLR357W, strain rsc2, hits give low values 1 | locus YLR370C, strain arc18, hits give low values 1.02 | locus YLR384C, strain iki3, hits give low values 0.991 | locus YML120C, strain ndi1, hits give low values 1.02 | locus YMR058W, strain fet3, hits give low values 1.01 | locus YMR125W, strain sto1, hits give low values 1.04 | locus YMR129W, hits give low values 1 | locus YMR205C, strain PFK2, hits give low values 0.972 | locus YMR231W, strain pep5, hits give low values 1 | locus YNL071W, strain lat1, hits give low values 1 | locus YNL183C, strain NPR1, hits give low values 0.902 | locus YNL209W, strain ssb2, hits give low values 1.01 | locus YNL248C, strain rpa49, hits give low values 1.03 | locus YNL322C, strain KRE1 (second series), hits give low values 1.06 | locus YNR049C, strain mso1, hits give low values 1.01 | locus YOR001W, strain rrp6, hits give low values 0.992 | locus YOR070C, strain gyp1, hits give low values 1 | locus YOR080W, strain dia2, hits give low values 0.999 | locus YOR083W, strain WHI5, hits give low values 1.01 | locus YOR106W, strain vam3, hits give low values 1.04 | locus YOR231W, strain MKK1, hits give low values 0.954 | locus YOR265W, strain rbl2, hits give low values 1 | locus YOR270C, strain vph1, hits give low values 0.946 | locus YOR290C, strain snf2, hits give low values 1.05 | locus YPL051W, strain arl3, hits give low values 1.06 | locus YPL078C, strain atp4, hits give low values 1.05 | locus YPL106C, strain sse1, hits give low values 1.02 | locus YPL240C, strain hsp82, hits give low values 1.01 | locus YPL256C, strain CLN2, hits give low values 1.01
active: locus YDR137W, strain rgp1, hits give low values 1.3 [resistant]
